A short description of assay [1]: NCI Yeast Anticancer Drug Screen. Data for the rad50 strain (AID 155).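 Also: 0% = growth of vehicle-only cultures of the same strain.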 Particulars: S. cerevisiae rad50 strain growth inhibition; at 50.0 µM; active compounds read high. The essentials:
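Compounds were tested on a yeast strain with an engineered DNA damage repair alteration; the reported value is growth inhibition normalised to vehicle treatment.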

Assay [2] in a line: NCI Yeast Anticancer Drug Screen. Data for the mec2-1 strain (AID 157). As to conditions: S. cerevisiae mec2-1 strain, at 50.0 µM, active compounds read high. The essentials:
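Yeast mec2-1 mutant treated with compound. Readout: growth inhibition vs vehicle controls.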

Assay [3] can be described thus: NCI Yeast Anticancer Drug Screen. Data for the sgs1 mgt1 strain (AID 161).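 Also: 0% = growth of cultures given vehicle only.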 As to conditions: S. cerevisiae sgs1 mgt1 strain, at 50.0 µM, active compounds read high. The essentials:
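Test agents were incubated with a DNA-repair-mutant yeast strain. Growth was then read and compared against vehicle-treated controls.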

Assay [4] in a line: NCI Yeast Anticancer Drug Screen. Data for the cln2 rad14 strain (AID 165).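 Also: 0% = growth equal to vehicle treated cultures.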 As to conditions: S. cerevisiae cln2 rad14 strain, at 50.0 µM, active compounds read high. The essentials: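 cln2 rad14 yeast strain; compound exposure; growth inhibition read vs vehicle controls.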
The nature of assay [5]: NCI Yeast Anticancer Drug Screen. Data for the bub3 strain (AID 167). As to conditions: S. cerevisiae bub3 mutant strain, at 50.0 µM, active compounds read high. Summed up:
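Growth of a checkpoint-deficient yeast mutant is measured after compound exposure. Values represent inhibition relative to vehicle.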

Assay [6] can be described thus: NCI Yeast Anticancer Drug Screen. Data for the mlh1 rad18 strain (AID 175). Particulars: S. cerevisiae mlh1 rad18 strain growth inhibition; at 50.0 µM; active compounds read high. The essentials: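 Yeast w/ defined DNA-repair lesions; compound exposure; growth vs vehicle controls → % inhibition.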

The panel holds about 79,000 compounds, 15% with a hit somewhere; the sample as a whole holds those more often. A number with no mark means an inactive call. Calls of active or inactive are those of the source. Rule as the data show it: active = growth inhibition above about 70%; inactive = the rest.

Regarding `CCCCOC(=O)C1C(c2ccc(Cl)cc2)NC(c2ccc(Cl)cc2)C(C(=O)OCCCC)S1(=O)=O` (stereo unspecified), the growth inhibition is -28.2% in assay [1]; -15.1% in assay [2]; -14.5% in assay [3]; -1.4% in assay [4]; -2.35% in assay [5]; -45.2% in assay [6].

On to `CN1CCC(c2ccccc2)(C(O)(c2ccccc2)c2ccccc2)CC1`, for which the growth inhibition was 3.15% in assay [1]; 1.25% in assay [2]; -6% in assay [3]; 12.1% in assay [4]; 0.65% in assay [5]; 12.7% in assay [6].

As for `[N-]=[N+]=NC(c1ccccc1)S(=O)c1ccccc1` (stereo unspecified), the growth inhibition in assay [1] is 98.1% (active); in assay [2], 98.5% (active); in assay [3] it was 95.8% (active); in assay [4], 48%; in assay [5] it was 96.3% (active); in assay [6] it was 91% (active).

Regarding `COCCC(=O)SCc1ccccc1`, the growth inhibition is 9.55% in assay [1]; -45.3% in assay [2]; -9.2% in assay [3]; -35.6% in assay [4]; -16.5% in assay [5]; 1% in assay [6].

Turning to `COc1ccc2c(c1)CN(Cc1ccccc1)CO2`, the growth inhibition in assay [1] is 3.85%; in assay [2], -3.4%; in assay [3], 6%; in assay [4] it was -17.4%; in assay [5] it was 13%; in assay [6] it was 11.7%.

Regarding `CC(C)NCCO`, the growth inhibition is 23.1% in assay [1]; -3% in assay [2]; -1.85% in assay [3]; 21.2% in assay [4]; 0.3% in assay [5]; 12.3% in assay [6].

Turning to `Nc1[nH]c(=O)nc2c1cnn2Cc1ccccc1`, the growth inhibition was -0.75% in assay [1]; -10.1% in assay [2]; -14.2% in assay [3]; -12.2% in assay [4]; -2.7% in assay [5]; -3.8% in assay [6].

Take `NNc1ncnc2c(C3OC(CO)C(O)C3O)[nH]nc12` (stereo unspecified): the growth inhibition in assay [1] is 7%; in assay [2], 6.35%; in assay [3], 8.2%; in assay [4], -70.3%; in assay [5] it was 7.15%; in assay [6] it was 8.95%.

Take `CCN(c1ccccc1C(=O)O)S(=O)(=O)c1ccc(C)cc1`: the growth inhibition in assay [1] is 1.9%; in assay [2], -1.95%; in assay [3] it was 23.2%; in assay [4], 27.6%; in assay [5], 22%; in assay [6], 11.9%.

As to `c1ccc(N2CCSCC2)cc1`, the growth inhibition was 2.95% in assay [1]; -5.45% in assay [2]; -21.9% in assay [3]; -6.25% in assay [4]; 0.3% in assay [5]; -7.15% in assay [6].

`O=C(O)CCc1c[nH]c2ccccc12`: the growth inhibition in assay [1] was 10.2%; in assay [2] it was 1.15%; in assay [3], 31.8%; in assay [4] it was -55.4%; in assay [5] it was -7.95%; in assay [6], 18.5%.

For `CCOC(=O)C1CN2C(=O)CCC2C1=O` (stereo unspecified), the growth inhibition is -5.65% in assay [1]; 15.2% in assay [2]; 8.7% in assay [3]; -5.85% in assay [4]; 15.4% in assay [5]; 4.7% in assay [6].

In the case of `C=CCN1C(=O)C(c2ccccc2)(c2ccccc2)NC1=S`, the growth inhibition was 1.7% in assay [1]; -32.9% in assay [2]; -32.1% in assay [3]; -20.1% in assay [4]; -30.6% in assay [5]; -41.1% in assay [6].

Take `C[N+]1(C)N=C([O-])N(CCCCCCN2C(=O)[N+](C)(C)N=C2[O-])C1=O`: the growth inhibition is 10.3% in assay [1]; -13.1% in assay [2]; 15.1% in assay [3]; 9.55% in assay [4]; 8.65% in assay [5]; 15% in assay [6].

On to `C=CCNC(=S)/N=C/c1c(O)c2ccccc2oc1=O`, for which the growth inhibition in assay [1] was -33.5%; in assay [2], -29.6%; in assay [3], -43%; in assay [4], -33.6%; in assay [5], -53%; in assay [6] it was -46.9%.

For `O=C(OCC1CCCO1)c1ccc(Cl)cc1` (stereo unspecified), the growth inhibition in assay [1] was 13.7%; in assay [2], -4.4%; in assay [3], 24.9%; in assay [4], 34.1%; in assay [5], 8%; in assay [6] it was 7.2%.

With `NNC(=O)NN1C(=O)c2cc(S(=O)(=O)O)cc3c(N)c(S(=O)(=O)O)cc(c23)C1=O`, the growth inhibition is 35.2% in assay [1]; -3.05% in assay [2]; 14.6% in assay [3]; 6.35% in assay [4]; -5.45% in assay [5]; 10.3% in assay [6].

`CCOC(=O)C(=[N+]=[N-])C(=O)CN1C(=O)C2CC(C)=C(C)CC2C1O` (stereo unspecified): the growth inhibition is -18.8% in assay [1]; 1.15% in assay [2]; -4.45% in assay [3]; 1.85% in assay [4]; -10.8% in assay [5]; 16.9% in assay [6].

In the case of `COC(CCCl)c1ccccc1` (stereo unspecified), the growth inhibition was 1.2% in assay [1]; -21.2% in assay [2]; -9.8% in assay [3]; 8.25% in assay [4]; -12.7% in assay [5]; 6.9% in assay [6].

Take `CC1(C)C(O)c2ccccc2OC1N1CCN(C2Oc3ccccc3C(O)C2(C)C)CC1` (stereo unspecified): the growth inhibition in assay [1] is -18.4%; in assay [2], -1.35%; in assay [3], 23.8%; in assay [4] it was -4.65%; in assay [5], -10.8%; in assay [6], -8.6%.

Consider `O=C1NC2c3ccccc3CCC12` (stereo unspecified), for which the growth inhibition is -1.55% in assay [1]; -5.45% in assay [2]; -1.5% in assay [3]; -71.8% in assay [4]; 8.65% in assay [5]; -4.5% in assay [6].
